Screening data from PubChem.
Giardia kill: Giardia lamblia killing; Giardia lamblia trophozoite viability; activity change, % at 7.66 µM, hits read low; hit rate 0.15% among 340,000; AID 540267; in the data active = activity change below about -80%; inconclusive = between about -30% and that limit;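 also: parasites exposed to compound for two days anaerobically before the ATP read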
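Trophozoites 100 cells/well + cpd; 48 hrs, 37 deg C, anaerobic. ATPLite 1-Step added, 15-30 min RT, luminescence read (ATP-based viability).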
KCNH2 WT inh: KCNH2 (human, wildtype) channel inhibition; Q12809; U2OS, BacMam KCNH2, thallium flux FluxOr; hits give low values; activity change, % at 1.84 µM; hit rate 0.37% among 340,000; AID 720551;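 active = maximum activity change below -70%; inconclusive = maximum activity change between -70% and -50%; inactive = maximum activity change above -50%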
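U2OS cells were transduced with wild-type KCNH2 virus (2.03 x 10^8 / mL) for 4 h at room temperature, then cultured overnight at 37 C. Thallium flux was read with FluxOr dye. Rate constants were normalized to DMSO controls.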
KCNH2 3.1 block: KCNH2 3.1 (human) potassium channel inhibition; U2OS KCNH2 3.1, thallium flux FluxOr; hits give low values; activity change, % (tested at about 1.8 µM); hit rate 0.95% among 340,000;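 active = maximum activity change below -70%; inconclusive = maximum activity change from -70% to -50%; inactive = maximum activity change above -50%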;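 also: thallium influx rate constant from kinetic fluorescence after stimulation buffer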
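Thallium flux via FluxOr fluorescence (Red40 quencher, 45 min loading) in U2OS cells virally expressing the KCNH2 3.1 isoform (1.77 x 10^8 /mL virus, overnight at 37 C). Rate constants from 2-min kinetic reads post-stimulation, normalised to positive and negative controls.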
FBPA coupling cs: inhibits coupling enzyme system, counter-screen for aldolase hits. activity change, negative = inhibition, % at 58.2 µM, hits read low. coupling enzyme system counterscreen, AmpLite Red fluorescence. hit rate 0.67% among 290,000; in the data active = activity change below about -30%
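Counterscreen of the coupled detection system alone, without aldolase: glyceraldehyde-3-phosphate coupling enzymes plus AmpLite Red readout. Compounds at 57.5 uM final, 10 min RT preincubation, 20 min RT reaction, fluorescence 525/598 nm.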
USP1 inh: USP1/UAF1 (human) deubiquitinase inhibition | O94782 | recombinant USP1/UAF1, Ub-Rhodamine cleavage fluorescence | Potency, µM (titrated, usually from 57.1 µM), for inactives: at the highest dose activity change, negative = inhibition, most hits filed as inhibitors | hit rate 0.23% among 390,000 | AID 743255; active = well fitted inhibition curve with a large enough effect; inconclusive = small, poorly fitted or top-dose-only effect; inactive = no such curve, though single readings can be large or run the other way; also: potency is read from the fitted curve at half-maximal effect; nearly all actives have a fitted effect of over 60% in size
Target sequence (O94782 whole entry, looked up): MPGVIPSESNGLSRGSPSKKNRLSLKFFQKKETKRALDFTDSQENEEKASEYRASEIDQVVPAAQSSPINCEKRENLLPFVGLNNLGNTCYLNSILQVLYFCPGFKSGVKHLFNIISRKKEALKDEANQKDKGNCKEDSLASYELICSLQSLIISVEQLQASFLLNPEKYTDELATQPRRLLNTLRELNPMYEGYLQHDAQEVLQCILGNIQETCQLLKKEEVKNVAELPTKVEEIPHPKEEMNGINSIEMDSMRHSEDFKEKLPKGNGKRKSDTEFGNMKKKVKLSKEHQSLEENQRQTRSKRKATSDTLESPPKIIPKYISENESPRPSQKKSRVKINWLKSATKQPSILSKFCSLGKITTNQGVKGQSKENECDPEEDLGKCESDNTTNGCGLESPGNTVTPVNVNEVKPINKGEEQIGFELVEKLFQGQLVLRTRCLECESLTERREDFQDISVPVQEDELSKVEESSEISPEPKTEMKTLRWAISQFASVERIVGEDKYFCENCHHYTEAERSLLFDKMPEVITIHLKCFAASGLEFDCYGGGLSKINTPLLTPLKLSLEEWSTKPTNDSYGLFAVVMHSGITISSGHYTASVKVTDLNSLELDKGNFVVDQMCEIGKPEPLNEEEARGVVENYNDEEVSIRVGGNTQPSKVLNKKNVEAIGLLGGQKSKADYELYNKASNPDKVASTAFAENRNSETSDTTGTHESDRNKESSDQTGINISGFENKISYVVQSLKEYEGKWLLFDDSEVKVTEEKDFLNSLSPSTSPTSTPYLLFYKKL
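USP1/UAF1 complex at 1 nM was preincubated with compound for 15 min at room temperature, then Ub-Rho substrate (150nM final) was added. Fluorescence (480/540 nm) was read kinetically, 6 reads every 60 seconds.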
* = called active by the depositor; i = inactive; u = inconclusive; x = not tested or not shown. A selection: hits, their analogues and other compounds. The true share with any hit is near 1.7%. % is scaled to controls: 0 for no effect and ±100 for the full control effect.

SMILES	Giardia kill	KCNH2 WT inh	KCNH2 3.1 block	FBPA coupling cs	USP1 inh
Clc1cccc(-c2cc3nc4c(c(NCc5ccco5)n3n2)CCCC4)c1	22	-21	-101*	0	u
S=C(NC1CCCCC1)N1CCN(c2ccccn2)CC1	33	-1	-5	-41*	-5%
FC(F)(F)c1ccc(N2CCOCC2)c(NC2=NCCCCC2)c1	13	-3	15	-5	-19%
O=C1C2C3C=CC(CC3)C2C(=O)N1c1ccc(Br)cc1 (configuration not stated)	x	7	-10	x	8%
Oc1cccc(/C=N/NC(=S)NCCN2CCOCC2)c1O	-2	-3	-1	-34*	-14%
CN(C)c1cccc(C(=O)N(C)C2CCCN(Cc3ccccc3F)C2)c1 (configuration not stated)	0	-71*	7	0	-18%
Cc1cccc(CNS(=O)(=O)c2csc(C(N)=O)c2)c1	-9	-3	-5	2	-22%
COc1ccc(C(CCNCc2ccc(OC(C)C)cc2)c2ccccc2OC)cc1 (configuration not stated)	-1	-88*	-90*	-4	-20%
CCOC(=O)c1cnc2ccc(OCC)cc2c1NCc1ccccc1	5	7	-37	-44*	-25%
Cc1cccc(OCC(=O)NCC(C)(C)N2CCOCC2)c1	25	14	-153*	x	-19%
CCOC(=O)C1(CCCc2ccccc2)CCN(Cc2cn(CC)nc2C)CC1	-2	-17	-93*	-16	-9%
O=C(Nc1cccc(Cl)c1)OCCOC(=O)Nc1cccc(Cl)c1	2	4	14	x	-11%
COC(=O)c1cc2c(C)c(C)c3ccccn3c-2c1C(=O)OC	16	-2	4	-3	u
CCc1ccc(Nc2cc(C(=O)NCCCN3CCOCC3)c3ccccc3n2)cc1	8	20	-74*	-8	3%
Cn1nc(-c2ccc(Cl)cc2)nc2c(=O)n(C)c(=O)nc1-2	-103*	x	x	-76*	x
CCc1ccc2[nH]c(C(=O)N(C)c3ccc(F)cc3F)cc2c1	16	-1	-71*	0	-4%
CCCCSc1nc2c(cnn2-c2ccc(C)c(C)c2)c(=O)[nH]1	-12	5	8	0	u
Cc1ccc(C(=O)ON=C2CCN(c3ccc([N+](=O)[O-])cc3)CC2)cc1	3	-109*	-103*	-2	-15%
O=C1C(=O)N(c2ccccn2)C(c2cccc(F)c2)/C1=C(/O)c1ccccc1 (configuration not stated)	19	3	-102*	-1	-8%
COc1ccc([N+](=O)[O-])cc1/C=N/NC(=O)CNC(=O)C(c1ccccc1)c1ccccc1	-9	-14	20	-30*	-22%
O=c1c2oc3ccccc3c2n(Cc2ccccc2F)c(=O)n1Cc1ccco1	x	x	x	x	7%
S=C(NCCCc1cnc[nH]1)NCCCN(Cc1ccc(Cl)cc1)c1cc(-c2ccccc2)ccn1	-24	x	x	x	x
COCCn1c(SCC(=O)Nc2nnc(C)s2)nnc1-c1c[nH]c2ccccc12	12	6	3	0	4%
COc1cc(CNc2ccc(N3CCCC3)cc2)cc(Cl)c1OC	-6	-5	17	-27	u
CCOC(=O)Nc1c(O)ccc2oc(C)c(-c3ccccc3)c12	-11	-7	28	-57*	-7%
SMILES	Giardia kill	KCNH2 WT inh	KCNH2 3.1 block	FBPA coupling cs	USP1 inh
O=S(=O)(Nc1cccc2cccnc12)c1ccc(Br)s1	x	x	x	-19	x
N#CC1=C(N)OC2=C(CC/C2=C\c2ccccc2Cl)C1c1ccccc1Cl (configuration not stated)	10	-9	1	1	-19%
O=C(NC1=C(Nc2ccc(F)cc2)C(=O)c2ccccc2C1=O)c1ccc(Cl)cc1	7	16	1	-42*	u
Cc1ccc2c(c1)N(C(=O)CCC(=O)NCCN1CCOCC1)CCO2	7	-3	23	0	-18%
Cc1ccc(N(CC(=O)Nc2ccc(Cl)cc2)S(=O)(=O)c2cccc3nonc23)cc1	x	x	x	x	-25%
Cc1ccc(CNC(=O)C2CCC(=O)N(CCc3cccc(F)c3)C2)cc1 (configuration not stated)	2	-5	-84*	x	-8%
COc1ccc(CCNC(=O)Cn2c(=O)c3cccn3c3ccccc32)cc1OC	x	x	x	x	11%
CC(C)(C)C(=O)NC(Nc1cccc2cccnc12)C(Cl)(Cl)Cl (configuration not stated)	-15	6	-14	-66*	-6%
CCC(Cc1ccccc1)NC(=O)Cn1nc(C)n2c(cc3occc32)c1=O (configuration not stated)	x	x	x	x	-9%
Cc1nn(-c2ccccn2)c(N)c1N=O	-6	-4	3	0	-16%
Cc1ccc(NC(=O)NCC2CCN(Cc3cc(C)ccc3Cl)CC2)c(C)c1	4	-151*	-23	-1	-20%
Cn1cc(CN2CCN(Cc3ccccc3)CC2)c(-c2cccc(Cl)c2)n1	9	7	-99*	-1	-21%
Cc1sc2nc(COC(=O)c3cccc(OC(F)F)c3)[nH]c(=O)c2c1C	-12	-92*	-4	0	-7%
CCc1ccc(S(=O)(=O)Nc2cccc(-c3ccc(N4CCCCC4)nn3)c2)s1	x	x	x	x	-19%
O=C(N/N=C/c1ccc(N2CCOCC2)o1)c1cccc([N+](=O)[O-])c1	5	-2	-10	-44*	-8%
O=c1[nH]c(SCc2ccccc2)ncc1S(=O)(=O)c1ccccc1	3	x	x	x	x
Brc1ccc2ncnc(Nc3ccc(N4CCOCC4)cc3)c2c1	-4	2	-104*	-4	-9%
CCCC(=Nc1ccc(N)cc1)C1=C(O)C(C(=O)OC)C(C)(C)CC1=O (configuration not stated)	-5	-10	-10	-41*	u
CC(/C=N/NC(=O)c1ccc(Cn2cc([N+](=O)[O-])cn2)o1)=C\c1ccccc1	9	-1	-79*	x	-6%
Cc1ccc(-c2nc(-c3cc4cc(Cl)ccc4oc3=O)sc2C)cc1	-27	x	x	x	x
COc1cccc(NC(=O)Cn2c(=O)n(Cc3ccc(F)cc3)c(=O)c3sc4ccccc4c32)c1	x	x	x	x	-8%
CC(C)N(C)C1CCN(C(=O)Nc2ccc(Cl)cc2)CC1	1	18	-198*	-3	-1%
COc1ccc(CCNC(=O)COC(=O)C23CC4CC(CC(Br)(C4)C2)C3)cc1	60	-88*	-18	0	-12%
Cn1cc(CNCc2ccc(-n3cccn3)cc2)c(-c2ccccc2F)n1	20	13	-7	1	-23%
CCCCNc1nc(Oc2ccc(OCCC)nn2)nc(N(C)C)n1	x	x	x	x	-5%
